Source: PubChem
Sampled rows, rich in hits. Any-hit rate of the full collection: about 2.3%.
YB-1 expression = YB-1 expression inhibition | U2OS, qRT-PCR YB-1 vs CDIP delta delta Cp, 16 h; hits give high values; zero = DMSO, each unit about twofold | delta delta Cp (YB-1 minus CDIP) (no concentration beside the values) | hit rate 0.37% among 30,000;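 active = delta delta Cp rounded down to an integer at or above 3, about 3 SD of DMSO wells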;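 also: higher means less YB-1 transcript or more CDIP transcript relative to DMSO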
ROS inducer = raises reactive oxygen species in U2OS cancer cells. ROS induction (% of piperlongumine), % at 10 µM. hit rate 2% among 46,000. AID 624156. U2OS ROS induction, H2DCF-DA fluorescence; in the data active = ROS induction above about 79%, passing the limit was not always enough; inconclusive = no clear call, values can overlap the other calls;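 also: 0% = DMSO vehicle median and 100% = reference compound median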
An asterisk follows results filed as active.

How did Cc1ccc(C(=O)NCC2CCCO2)cc1C (configuration not stated) do in these assays?
ROS inducer: 0

What do the screens show for `Cc1noc(C)c1S(=O)(=O)N(C)C[C@H]1Oc2c(NC(=O)c3ccc(-c4nccs4)cc3)cccc2C(=O)N([C@H](C)CO)C[C@H]1C`?
YB-1 expression: -0.27; ROS inducer: 106*

What do the screens show for `C[C@@H]1CN([C@@H](C)CO)C(=O)c2cc(NC(=O)Cc3ccccc3)ccc2O[C@@H]1CN(C)C(=O)Nc1ccc(C(F)(F)F)cc1`?
YB-1 expression: 0.34; ROS inducer: 94*

What do the screens show for `C[C@@H]1CN([C@@H](C)CO)C(=O)c2cccc(NS(=O)(=O)c3ccc(F)cc3)c2O[C@@H]1CN(C)Cc1ccc(-c2ccccc2)cc1`?
YB-1 expression: 0.52; ROS inducer: 64

How did CCOC(=O)c1c(CN2CCCCC2)n(-c2ccccc2)c2cc(Br)c(OC)cc12 do in these assays?
YB-1 expression: 0.22; ROS inducer: 121*

Results for COc1ccc(-c2nnc3ccc(SCC(N)=O)nn23)cc1 ?
ROS inducer: 2

What do the screens show for `COCCOC(=O)N1C(=O)[C@@]2(c3ccccc31)[C@H](C(N)=O)[C@H]1C(=O)O[C@H](c3ccccc3)[C@H](c3ccccc3)N1[C@@H]2c1ccccc1OCCO`?
YB-1 expression: -0.25; ROS inducer: 73

Results for C=CCN(CC=C)c1nc(-c2ccccc2)nc2ccccc12 ?
ROS inducer: 46

Results for CCCN(CCC)C(=O)c1cc(S(=O)(=O)N2CCc3ccccc32)cn1C ?
ROS inducer: -1

How did O=C1c2ccccc2C(=O)N1CN1CCCCC1 do in these assays?
ROS inducer: -12

Results for C[C@H]1CN([C@@H](C)CO)C(=O)c2cccc(NC(=O)c3ccc(-c4nccs4)cc3)c2O[C@@H]1CN(C)Cc1ccc(C(=O)Nc2ccccc2N)cc1 ?
YB-1 expression: -0.023; ROS inducer: 159*

How did C[C@H]1CN([C@@H](C)CO)C(=O)CCCn2nncc2CO[C@@H]1CN(C)CC1CC1 do in these assays?
YB-1 expression: -0.081; ROS inducer: 71

Results for CCOC(=O)c1nnn2c1nc(Sc1nnc(-c3ccncc3)n1C)c1ccccc12 ?
YB-1 expression: -0.79; ROS inducer: 161*

What do the screens show for `Clc1ccc(C=Nc2ccc3c(c2)OCCOCCOCCO3)c(Cl)c1`?
ROS inducer: -22

Results for CCCc1nnc2c3c4c(sc3ncn12)CCCC4 ?
ROS inducer: 16

How did O=C(NCCN1CCNC1=O)c1sc2ccccc2c1Cl do in these assays?
ROS inducer: -18

What do the screens show for `Cc1cc(C)nc(/N=C2\NC(=O)CC(C(=O)O)N2c2ccc(F)c(Cl)c2)n1` (configuration not stated)?
ROS inducer: 2

Results for CC1Oc2c3c(c4c(-c5ccccc5)cc(=O)oc4c2C(=O)C1C)OC(C)(C)C=C3 (configuration not stated) ?
YB-1 expression: -0.68; ROS inducer: 114*

What do the screens show for `CC1(C)CCc2cc(-c3ccn(S(=O)(=O)c4ccc(Cl)cc4)n3)ccc2O1`?
YB-1 expression: -0.34; ROS inducer: 96*

What do the screens show for `CNC(=O)C1CCN(S(=O)(=O)c2ccc3c(c2)nc(C)n3C2CCCC2)CC1`?
ROS inducer: -17

What do the screens show for `COc1ccc(-c2cc(-c3cccs3)nc(SC(C(=O)O)c3ccccc3)c2C#N)cc1` (configuration not stated)?
ROS inducer: 149*

Results for CC(=O)N(c1ccc2oc3c(c2c1)CCCC3)S(=O)(=O)c1ccccc1 ?
ROS inducer: 4

What do the screens show for `C[C@H]1CN([C@@H](C)CO)C(=O)Cc2cc(NC(=O)Cc3ccccc3)ccc2O[C@H]1CN(C)C(=O)Nc1ccccc1`?
YB-1 expression: -0.09; ROS inducer: 8

How did COc1ccc([Si](C)(C)[C@@H]2[C@@H](CCn3cc([C@H](O)c4ccccc4)nn3)O[C@]3(C(=O)N(Cc4ccc(N5CCC5=O)cc4)c4ccccc43)[C@H]2C)cc1 do in these assays?
YB-1 expression: 0.58; ROS inducer: 58

How did Cc1cccc(N=C2NC(=O)/C(=C3/C(=O)N(CC(=O)O)c4ccccc43)S2)c1C do in these assays?
ROS inducer: -16

What do the screens show for `O=C(NO)c1cccc(C(=O)N/N=C/c2cc(F)ccc2O)c1`?
YB-1 expression: -0.2; ROS inducer: -10

What do the screens show for `C[C@@H]1CCCCO[C@@H](CN(C)C(=O)Cc2ccccc2)[C@@H](C)CN([C@H](C)CO)C(=O)c2cc(NC(=O)NC3CCCCC3)ccc2O1`?
YB-1 expression: -0.24; ROS inducer: 143*

What do the screens show for `C[C@@H]1CN([C@H](C)CO)C(=O)c2cc(NC(=O)CCCCCC(=O)Nc3ccccc3N)ccc2O[C@H]1CN(C)C(=O)Nc1ccc(F)cc1`?
YB-1 expression: 0.13; ROS inducer: 2

Results for O=C(O)CCC(=O)Nc1ccc2c(c1)C(=O)NC2=O ?
ROS inducer: -6

What do the screens show for `Cc1noc(C)c1NC(=O)N(C)C[C@H]1Oc2ccc(NC(=O)Nc3ccc(F)cc3)cc2C(=O)N([C@H](C)CO)C[C@@H]1C`?
YB-1 expression: 0.24; ROS inducer: 82*

What do the screens show for `N#Cc1c(-c2ccco2)cc(-c2ccccc2)nc1SCCN1C(=O)c2ccccc2C1=O`?
ROS inducer: -3

How did COc1ccc(-c2oc3cc(OC)c(OC)c(O)c3c(=O)c2OC)cc1OC do in these assays?
YB-1 expression: -0.31; ROS inducer: 82*

How did COc1cccc(C2CC(C(F)(F)F)n3ncc(C(=O)NCc4cccnc4)c3N2)c1 (configuration not stated) do in these assays?
ROS inducer: 101*

How did N#CC1=C(N)N(c2sc3c(c2C#N)CCCC3)C2=C(CCC2)C1(C(F)(F)F)C(F)(F)F do in these assays?
ROS inducer: 205*

What do the screens show for `CC(=O)Oc1c(-c2ccccc2)oc2c(CC=C(C)C)c3c(c(OC(C)=O)c2c1=O)C=CC(C)(C)O3`?
YB-1 expression: 0.17; ROS inducer: -9

How did C[C@@H]1CN([C@H](C)CO)C(=O)Cc2cc(NS(=O)(=O)c3cn(C)cn3)ccc2O[C@H]1CN(C)Cc1ccc(Oc2ccccc2)cc1 do in these assays?
YB-1 expression: -0.2; ROS inducer: 24

How did CN(CCC#N)C(=O)c1nn(C)c2c1COc1ccccc1-2 do in these assays?
ROS inducer: -11

How did C[C@H]1CN([C@@H](C)CO)C(=O)Cc2cc(NS(=O)(=O)c3cn(C)cn3)ccc2O[C@H]1CN(C)Cc1ccc(Oc2ccccc2)cc1 do in these assays?
YB-1 expression: 0.069; ROS inducer: 89*

What do the screens show for `CC1(C)CCc2cc(-c3ccn(S(=O)(=O)c4cccc(C(F)(F)F)c4)n3)ccc2O1`?
YB-1 expression: 0.014; ROS inducer: 14

How did O=C(NO)c1cccc(C(=O)N/N=C/c2cc(O)ccc2O)c1 do in these assays?
YB-1 expression: -1.1; ROS inducer: 107*

Results for COc1cccc(C2CC(C(F)(F)F)n3ncc(C(=O)O)c3N2)c1 (configuration not stated) ?
YB-1 expression: -0.09; ROS inducer: 14

How did CC(C)(C)c1ccc(NC(=O)Nc2ccc3c(c2)OCCO3)cc1 do in these assays?
ROS inducer: -4

Results for Cc1c(C(=O)O)oc2ccc(S(=O)(=O)NCCc3ccccc3)cc12 ?
ROS inducer: -5

Results for Cc1ccc(C(=NCc2ccccc2)NC#N)cc1 ?
ROS inducer: -7

What do the screens show for `COc1ccc(NC(=O)Nc2ccc3c(c2)C(=O)OC3)cc1`?
ROS inducer: 1

How did COc1ccc(S(=O)(=O)N(C)C[C@@H]2OCCCC[C@@H](C)Oc3ccc(NS(=O)(=O)c4ccc(F)cc4)cc3C(=O)N([C@H](C)CO)C[C@@H]2C)cc1 do in these assays?
YB-1 expression: -0.24; ROS inducer: 128*
